Assay results as given in the supplement of paper PMC9334596.
Several values for one entry are separate records, joined by “and”; a condition that tells them apart may be missing. Identical values can stand only once. The full ranking holds about 5,300 compounds; the median of “PER2::LUC luminescence relative to vehicle control” is about 0.96, and the highest 2% start at about 1.3. The sample as a whole holds a higher share of the highest values than the screen did.

Test system: mPer2Luc MEF
Experiment: PER2::LUC luminescence relative to vehicle control (fold of vehicle); higher = higher PER2::LUC reporter signal
Conditions: 10 µM
How it was run: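 The reported values are PER2::LUC luminescence as fold of vehicle control in mouse embryonic fibroblasts carrying the mPer2Luc reporter. Cells were seeded at ~3000 per well in 384-well plates in DMEM with 10% FBS at 37 °C and 5% CO2, and compounds were added at 10 μM 48 h later. ONE-Glo luminescence was read 24 h and 30 h after treatment.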

Row | Compound | PER2::LUC luminescence (time after treatment 24 h) | PER2::LUC luminescence (time after treatment 30 h)
1 | C/C1=C2N=C(/C=C3N=C(/C(C)=C4\[N-]C(C(CC(N)=O)C4(C)CCC(=O)NCC(C)OP(=O)([O-])OC4C(CO)OC(n5cnc6cc(C)c(C)cc65)C4O)C4(C)N=C1C(CCC(N)=O)C4(C)CC(N)=O)C(CCC(N)=O)C\3(C)C)C(CCC(N)=O)C/2(C)CC(N)=O.[CH3-].[Co+3] (configuration not stated) | 1.07 | 1.03
2 | CC1=C(/C=C/C(C)=C/C=C/C(C)=C/C=C/C=C(C)/C=C/C=C(C)/C=C/C2=C(C)C(=O)CCC2(C)C)C(C)(C)CCC1=O | 0.908 | 0.963
3 | CCCCNc1ccc(C(=O)OCCN(C)C)cc1 | 1.04 | 0.965
4 | CN(C)Cc1nc(-c2cn(C)c3ccccc23)no1 | 0.847 | 0.949
5 | COc1ncnc(NS(=O)(=O)c2ccc(N)cc2)c1OC | 0.986 | 0.84
6 | O=C(CCc1ccccc1)N1CCC(O)(Cn2cnc3cc(Cl)ccc3c2=O)CC1 | 0.949 | 0.916
7 | COc1ccc(SC(=O)N[C@@H](CCC(=O)O)C(=O)O)cc1 | 0.852 | 0.909
8 | CC(=O)NN(Cc1ccc(N)cc1)c1ncnc2c1ncn2[C@@H]1O[C@H](CO)[C@@H](O)[C@H]1O | 1.03 | 0.913
9 | O=C(O)/C=C/c1ccc(-c2ccc(O)c(C34CC5CC(CC(C5)C3)C4)c2)cc1 | 0.735 | 0.721
10 | COc1cc2ncnc(Nc3cccc(I)c3)c2cc1OC | 0.808 | 0.774
11 | CSc1ccc(OCc2ncc([N+](=O)[O-])n2C)cc1 | 1.41 | 1.31
12 | N=C(N)SCc1ccc(CSC(=N)N)s1 | 1.01 and 0.976 | 1.01 and 0.977
13 | O=c1cc(-c2ccccc2)oc2cc(O)cc(O)c12 | 1.55 and 1.53 | 2.06 and 1.73
14 | O=C(O)CCC(=O)Nc1ccc(S(=O)(=O)Nc2nccs2)cc1 | 0.666 | 0.939
15 | O=c1c(O)c(-c2ccccc2)oc2cc(O)ccc12 | 1.13 | 1.18
16 | CC(=O)O[C@H](CC(=O)O)C[N+](C)(C)C | 1.03 | 0.967
17 | CC(=O)c1ccc(S(=O)(=O)NC(=O)NC2CCCCC2)cc1 | 1.02 | 0.908
18 | CNC(=O)[C@H]1O[C@@H](n2cnc3c(N)ncnc32)[C@H](O)[C@@H]1O | 1.11 | 1.03
19 | COc1ccc2c(=O)c(OC)c(-c3ccccc3)oc2c1 | 0.767 | 0.809
20 | CSc1ccccc1NC(C)=O | 0.972 | 0.93
21 | COc1ccc(-c2coc3cc(O)ccc3c2=O)cc1S(=O)(=O)O | 1 | 0.898
22 | CCOC(=O)c1cn(-c2c(F)c(F)c(C#N)c(F)c2F)c2c(F)c(F)c(F)cc2c1=O | 1.08 | 1.19
23 | O=C(NCC1(c2nc(-c3ccccc3)cs2)CCOCC1)c1cccc(-c2noc(C(F)(F)F)n2)c1 | 0.923 | 0.884
24 | O=c1cccc2ccc(O)c(O)c2c1O | 0.987 | 0.83

Row | Compound | PER2::LUC luminescence (time after treatment 24 h) | PER2::LUC luminescence (time after treatment 30 h)
25 | CC(=O)OC/C=C(C)/C=C/C=C(C)/C=C/C1=C(C)CCCC1(C)C | 0.964 | 0.832
26 | N[C@H](C(=O)O)c1ccc(O)c(C(=O)O)c1 | 1.02 | 0.987
27 | CCCC(=O)OCc1ccc(OC(=O)/C=C(C)/C=C/C=C(C)/C=C/C2=C(C)CCCC2(C)C)cc1 | 1.02 | 1.16
28 | CO[C@H]1[C@H](OC(=O)c2ccc(C)[nH]2)[C@H](O)[C@@H](Oc2ccc3c(O)c(NC(=O)c4c[nH]c(C(=O)Nc5c(O)c6ccc(O[C@H]7OC(C)(C)[C@@H](OC)[C@H](OC(=O)c8ccc(C)[nH]8)[C@@H]7O)c(C)c6oc5=O)c4C)c(=O)oc3c2C)OC1(C)C | 1.1 | 1.13
29 | COC(=O)C(O)CCn1cnc2c(N)ncnc21 (configuration not stated) | 0.95 | 0.999
30 | N=C(N)c1ccc(N)cc1 | 0.971 | 1.01
31 | N/C(=N\C(=O)c1nc(Cl)c(N)nc1N)NCc1ccccc1 | 1.08 | 0.986
32 | Clc1ccc(C(Cn2ccnc2)OCc2ccc(Sc3ccccc3)cc2)c(Cl)c1 (configuration not stated) | 0.905 | 1.06
33 | CCCCCCCCCCC1=C(C)C(=O)C(OC)=C(OC)C1=O | 1.02 | 0.992
34 | Nc1ccc(C(=O)O)cc1 | 0.924 and 0.9 | 0.926 and 0.943
35 | O=C(O)CC1CC(c2ccccc2)=NO1 (configuration not stated) | 0.994 and 1.06 | 0.948 and 1.15
36 | CC(C)(C)[Si](C)(C)Oc1ccc2oc(=O)c3c(c2c1)CCCN3 | 1.14 | 1.15
37 | CCN1C[C@H](C)n2c(c(O)c3c(=O)n(Cc4ccc(F)c(Cl)c4)nc(C(=O)NC)c32)C1=O | 1.29 | 1.16
38 | CN(C)[C@@H]1c2onc(OCc3ccccc3)c2C(=O)[C@@]2(O[Si](C)(C)C(C)(C)C)C(=O)C=CC[C@@H]12 | 0.723 | 0.75
39 | CC1=C(/C=C/C(C)=C/C=C/C(C)=C\CO)C(C)(C)CCC1 | 1.08 | 1.03
40 | CCCCCCCC(=O)CCc1ccc(O)c(OC)c1 | 1.04 | 0.901
41 | CC(C(=O)O)c1ccc(N2Cc3ccccc3C2=O)cc1 (configuration not stated) | 1.02 | 1.34
42 | N[C@@H](CCS(=O)O)C(=O)O | 0.964 | 0.944
43 | COc1ccc(C(=O)/C=C/c2ccccc2)cc1 | 1.25 | 1.28
44 | COc1ccc(C(C)=O)c(O)c1 | 0.967 | 0.936
45 | O=C(O)CCC/C=C\C/C=C\C/C=C\C/C=C\CCCCCO | 0.987 | 0.936
46 | NC(=NC12CC3CC(CC(C3)C1)C2)Nc1ccc(I)cc1 | 1.06 | 0.918
47 | O=Cc1c2[nH]c3ccccc3c2cc2[nH]c3ccccc3c12 | 1.54 | 1.5
48 | CC(Oc1ccccc1)C(=O)N[C@@H]1C(=O)N2[C@@H]1SC(C)(C)[C@@H]2C(=O)O (some centres not stated) | 1.02 | 0.902

Row | Compound | PER2::LUC luminescence (time after treatment 24 h) | PER2::LUC luminescence (time after treatment 30 h)
49 | COc1cc([C@@H]2CC(=O)c3c(O)cc(O)cc3O2)ccc1O | 0.985 | 0.942
50 | CCC(=O)O[C@]1(C(=O)CCl)[C@@H](C)C[C@H]2[C@@H]3CCC4=CC(=O)C=C[C@]4(C)[C@@]3(F)[C@@H](O)C[C@@]21C | 0.711 | 1.08
51 | Nc1ncnc2c1ncn2[C@@H]1O[C@H](CO)C[C@@H]1O | 0.952 | 0.956
52 | Cc1cnc(-c2cnc(NCCNc3ccc(C#N)cn3)nc2-c2ccc(Cl)cc2Cl)[nH]1 | 1.56 | 1.06
53 | C#CCN(Cc1cc2c(=O)n(C)c(CN3CCN(C)CC3)nc2cc1Cl)c1ccc(C(=O)NCc2cccnc2)cc1 | 0.621 | 0.565
54 | CSC[C@H]1O[C@@H](n2cnc3c(N)ncnc32)[C@H](O)[C@@H]1O | 0.938 | 0.773
55 | O=C([O-])CN1CCN(CC(=O)[O-])CCN([C@H](CO)[C@H](O)CO)CCN(CC(=O)[O-])CC1.[Gd+3] (racemic) | 1.03 | 1.04
56 | COc1ccc2c(C)cc(=O)oc2c1 | 0.984 | 1.02
57 | O=C(O)c1ccc(S(=O)(=O)N(Cl)Cl)cc1 | 0.921 | 1.67
58 | Cc1cc2sc(NC(=O)Cc3ccccc3)nc2cc1Cl | 1.02 | 1.38
59 | Oc1nc2cc(Cl)c(Cl)cc2nc1O | 0.684 | 0.69
60 | CC(C)=CCc1c(O)ccc(C(=O)/C=C/c2ccc(O)cc2)c1O | 0.904 | 0.903
61 | Cn1ccc2cc(NC(=O)Nc3cccnc3)ccc21 | 1.15 | 0.855
62 | C[C@@H]1O[C@@H](OC[C@H]2O[C@@H](Oc3cc(O)c4c(c3)O[C@H](c3ccc(O)cc3)CC4=O)[C@H](O)[C@@H](O)[C@@H]2O)[C@H](O)[C@H](O)[C@H]1O | 0.957 | 0.972
63 | COc1nccnc1NS(=O)(=O)c1ccc(N)cc1 | 1 | 1.97
64 | CC1(C)O[C@@H]2C[C@H]3[C@@H]4CCC5=CC(=O)C=C[C@]5(C)[C@@]4(F)[C@@H](O)C[C@]3(C)[C@]2(C(=O)CO)O1 | 0.583 | 1.35
65 | CC[C@H]1CN(c2nc(N)c(C(N)=O)nc2Cl)CCN1C1CCN(Cc2ccc(Cl)cc2)CC1 | 0.96 | 1.01
66 | O=C(/C=C/c1ccc(O)c(O)c1)OCCc1ccccc1 | 0.173 | 0.361
67 | FC(F)(F)c1cccc(-c2noc(-c3cc(-c4ccccc4)c(C(F)(F)F)s3)n2)c1 | 1.17 | 1.14
68 | CO/N=C(\C(=O)N[C@@H]1C(=O)N2C(C(=O)[O-])=C(C[n+]3ccc(N)n3CCO)CS[C@H]12)c1csc(N)n1 | 1.12 | 1.1
69 | CC(Cc1ccccc1)Nc1ncnc2c1ncn2C1OC(CO)C(O)C1O (single isomer, unassigned; (-)) | 0.925 | 0.965
70 | O=C(O)c1ccccc1Nc1ccccc1 | 1.02 | 0.974
71 | O=C1c2ccccc2C(=O)C1c1ccccc1 | 1.05 and 0.913 | 1 and 0.991
72 | N=C(N)NC(=O)c1nc(Cl)c(N)nc1N | 1.32 | 1.12

Row | Compound | PER2::LUC luminescence (time after treatment 24 h) | PER2::LUC luminescence (time after treatment 30 h)
73 | COc1cc(O)c(C(=O)/C=C/c2ccc(OC)c(O)c2)c(OC)c1 | 1.08 | 1
74 | C/C=C(/C)C(=O)O[C@H]1CC(C)=CC(=O)[C@@]2(C)CC[C@@](O)(C(C)C)[C@H]12 | 1.01 | 0.988
75 | O=C(O)c1ccc2nc(-c3cc(Cl)cc(Cl)c3)oc2c1 | 1.42 | 1.43
76 | COc1ccc(-c2cc(=O)c3ccccc3o2)cc1 | 1.72 | 1.29
77 | CCOC(=O)c1sc(NC(=O)[C@H](C(C)C)n2c(=O)[nH]c3ccccc3c2=O)nc1C | 1.02 | 0.987
78 | CC(C)CC[C@@H](O)[C@](C)(O)[C@H]1CC[C@@]2(O)C3=CC(=O)[C@]4(O)C[C@@H](O)[C@@H](O)C[C@]4(C)[C@H]3[C@H](O)C[C@]12C | 1.22 | 1.26
79 | COc1cc(OC)cc(C(=O)Nc2ccc(Cl)c(-c3nc4ccc(N(C)C)cc4[nH]3)c2)c1 | 0.977 | 1.35
80 | O=Nc1c(-c2c(O)[nH]c3ccccc23)[nH]c2ccccc12 | 1.72 | 2.02
81 | O=C(NCCO)c1ccc2c(c1)nc(Nc1cccc(Cl)c1)c1ccncc12 | 1.03 | 0.995
82 | O=C1c2ccccc2-n2c1nc1ccccc1c2=O | 0.998 | 0.885
83 | CCOc1cc2c(c(F)c1OCC)C(=N)N(CC(=O)c1cc(N3CCOCC3)c(OC)c(C(C)(C)C)c1)C2 | 0.14 | 0.117
84 | O=C(Nc1ccc(S(=O)(=O)Nc2ccccc2Cl)c(Cl)c1)c1ccccn1 | 0.992 | 1.06
85 | CO/S(=N\S(=O)(=O)c1ccc(Cl)cc1)c1ccc([N+](=O)[O-])cc1 (configuration not stated) | 0.994 | 1.22
86 | COc1ccc2cc([C@H](C)C(=O)O)ccc2c1 | 0.987 and 1.09 and 0.7 | 0.972 and 0.822 and 0.852
87 | COC(=O)C1=CO[C@@H](O[C@@H]2O[C@H](CO)[C@@H](O)[C@H](O)[C@H]2O)[C@H]2[C@@H]1C(=O)C[C@@H]2C | 0.968 | 0.979
88 | COc1cc(NC(=O)c2ccccn2)ccc1Cl | 1.13 | 1.38
89 | O=C1CCC(c2ccccc2)(C2CCN(Cc3ccccc3)CC2)C(=O)N1 (configuration not stated) | 0.825 | 0.82
90 | Cn1nnc(-c2ccc(-c3ccc(N4C[C@H](CO)OC4=O)cc3F)cn2)n1 | 1.39 and 1.4 | 1.56 and 1.53
91 | CC1(C)CCC(C)(C)c2cc(C(=O)Nc3ccc(C(=O)O)cc3)ccc21 | 1.64 | 1.67
92 | OC[C@H]1O[C@@H](Oc2ccc(O)cc2)[C@H](O)[C@@H](O)[C@@H]1O | 1.02 | 0.876
93 | O=c1ncccn1[C@@H]1O[C@H](CO)[C@@H](O)[C@H]1O | 0.999 | 1.07
94 | O=S(=O)(O)c1cc(N=C=S)ccc1/C=C/c1ccc(N=C=S)cc1S(=O)(=O)O | 0.832 | 0.684
95 | Cc1nc(C#Cc2cccnc2)cs1 | 1.15 | 1.26
96 | CC(=O)Nc1ccc(C(=O)Nc2ccccc2N)cc1 | 0.744 | 0.677
